Test results as given in ChEMBL document CHEMBL4513158, “CO-ADD screening of RKDF (India) compounds”.
Potency and affinity values are given separately.

Experiments:
Klebsiella pneumoniae = settings: Concentration 32 ug.mL-1; ASSAY_TEST Inhibition of Bacterial Growth; detection method Absorption (OD600); MEDIA CAMHB; plate type 384well; NBS; CORNING #3640; time 18 hr
Candida albicans = settings: 32 ug/mL
Cryptococcus neoformans = settings: Concentration 32 ug.mL-1; ASSAY_TEST Inhibition of Fungal Growth; detection method Resazurin; Absorption (OD600-OD570); plate type 384well; NBS; CORNING #3640

## C=C[C@H]1[C@H](O[C@@H]2O[C@H](CO)[C@@H](O)[C@H](O)[C@H]2O)OC=C2C(=O)OCC[C@]21O [SWERTIAMARIN]
Klebsiella pneumoniae
  Inhibition: 13.48%
Candida albicans
  Inhibition: 14.2%
Cryptococcus neoformans
  Inhibition: 102.17%

## CN(C)C(=N)NC(=N)N.Cl [METFORMIN HYDROCHLORIDE]
Klebsiella pneumoniae
  Inhibition: 14.76%
Candida albicans
  Inhibition: 99%
Cryptococcus neoformans
  Inhibition: 90.72%
